# Measurements from PubChem BioAssay (NCI).
# The panel holds about 83,000 compounds, 20% with a hit somewhere; the sample as a whole holds those more often.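 In brief: 96-well plates, 48 h treatment, single concentration, percent growth endpoint.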 Values without a mark were called inactive. Calls of active or inactive are those of the source. The calls were made as follows: active = growth percent below 10; inactive = the rest.
# Assays:
# Experiment in all cases: NCI-60 one-dose screen, 48 h (100 = growth as untreated, 0 = no growth, -100 = all killed)
# Conditions in all cases: 10 µM unless noted
# HCT-15 colon = test system: HCT-15 colon
# HT29 colon = test system: HT29 colon
# SNB-75 CNS = test system: SNB-75 CNS
# SNB-19 CNS = test system: SNB-19 CNS
# U251 CNS = test system: U251 CNS
# PC-3 prostate = test system: PC-3 prostate
# SK-MEL-5 melanoma = test system: SK-MEL-5 melanoma
# UACC-62 melanoma = test system: UACC-62 melanoma
# LOX IMVI melanoma = test system: LOX IMVI melanoma
# SK-MEL-28 melanoma = test system: SK-MEL-28 melanoma
# SK-MEL-2 melanoma = test system: SK-MEL-2 melanoma
# EKVX NSCLC = test system: EKVX NSCLC
# SN12C renal = test system: SN12C renal
# UO-31 renal = test system: UO-31 renal
# TK-10 renal = test system: TK-10 renal
# ACHN renal = test system: ACHN renal
# CAKI-1 renal = test system: CAKI-1 renal
# A498 renal = test system: A498 renal
# CCRF-CEM leukemia = test system: CCRF-CEM leukemia
# MOLT-4 leukemia = test system: MOLT-4 leukemia
Compound,growth (HCT-15 colon),growth (HT29 colon),growth (SNB-75 CNS),growth (SNB-19 CNS),growth (U251 CNS),growth (PC-3 prostate),growth (SK-MEL-5 melanoma),growth (UACC-62 melanoma),growth (LOX IMVI melanoma),growth (SK-MEL-28 melanoma),growth (SK-MEL-2 melanoma),growth (EKVX NSCLC),growth (SN12C renal),growth (UO-31 renal),growth (TK-10 renal),growth (ACHN renal),growth (CAKI-1 renal),growth (A498 renal),growth (CCRF-CEM leukemia),growth (MOLT-4 leukemia)
Nc1nc(N)c2cc(Sc3ccc(Cl)cc3)ccc2n1,20.5%,14.8%,48.2%,40%,24.7%,25.2%,17.8%,24.4%,27%,54%,50.7%,33.6%,29.7%,21.6%,43%,23%,13.5%,63.6%,41.5%,25.8%
C#CC[C@@H]1C[C@]2(C)[C@H]3CC=C4[C@H]5[C@@H](C)[C@H](C)CC[C@]5(C(=O)NCCCN5CCN(CCCN)CC5)CC[C@@]4(C)[C@]3(C)CC[C@H]2C(C)(C)[C@H]1OC(C)=O,-83.7% (active),-72.8% (active),-61.5% (active),-46.1% (active),-75.8% (active),15%,-7.08% (active),-68.1% (active),-83.2% (active),-84.6% (active),-57.3% (active),-83.4% (active),-43.8% (active),-84.2% (active),-32.8% (active),-74.9% (active),-68% (active),111%,-29.4% (active),-38.1% (active)
O=S(=O)(NCC[C@@H]1C[C@H]1c1ccc2ccccc2c1)c1ccc(C(F)(F)F)cc1,93.4%,92.7%,73.6%,97.3%,93.5%,81.7%,94.5%,78.5%,97.8%,108%,104%,91.1%,92.9%,81.7%,100%,99.2%,79.4%,94.2%,85%,84.3%
O=C(CSc1ccc(Cl)cc1)Nc1ccc(-c2nc3ccccc3s2)c(Cl)c1,39.6%,57%,79.1%,62.7%,52.9%,30.9%,79%,58.4%,63.2%,108%,92.9%,59.6%,46.5%,38.2%,85.4%,54.1%,53.5%,32.1%,41.6%,68.3%
Nc1n[nH]c2ccc([C@@H]3Nc4c(F)cc5[nH]ncc5c4[C@H]4C5CCC(C5)[C@@H]34)cc12 (stereo not given in full),19.8%,11.7%,7.8% (active),27.9%,14.3%,22.8%,4.3% (active),38.1%,20.3%,49.2%,53.7%,31.7%,22.6%,28.2%,61%,22.7%,17.3%,-28.6% (active),18.1%,22.9%
CCCCNCC(O)c1cc2c(Cl)cc(Cl)cc2c2cc(C(F)(F)F)ccc12 (stereo not given),-60.4% (active),-84.4% (active),-87.6% (active),-71.5% (active),-95.5% (active),-89.6% (active),-35.4% (active),-84.4% (active),-77.8% (active),-88.4% (active),-65.4% (active),-59.1% (active),-82.2% (active),-81.2% (active),-88.2% (active),-78.7% (active),-65.1% (active),-19.7% (active),-49.6% (active),-54.8% (active)
CCN(CC)c1ccc(C(=N)c2ccc(N(C)C)cc2)cc1,10.9%,0.0991% (active),3.16% (active),28.2%,3.54% (active),5.51% (active),-80.1% (active),5.14% (active),19.1%,26.5%,-4.95% (active),15.2%,24.8%,8.99% (active),31.4%,30.1%,-19.9% (active),-20.1% (active),21.7%,17.7%
C/C(=C\C(=N\N=C(N)N)c1ccc(Cl)cc1)c1ccc(Cl)cc1,-69.5% (active),-70.1% (active),-82.9% (active),-79.8% (active),-93% (active),-80% (active),-98.7% (active),-87.3% (active),-59.1% (active),-81% (active),-86.4% (active),-28.2% (active),-73.8% (active),-80.1% (active),-83.4% (active),-85.8% (active),-58.4% (active),-93.6% (active),-22.5% (active),-48% (active)
